Several values for one entry are separate records, joined by “and”; a condition that tells them apart may be missing. Equal entries are not always repeated. Records with an inconclusive call do not appear. Entries that show only a call come without a potency. The source holds several records for some structures; these can differ, active in one and inactive in another. Activity calls are given as the source filed them. Unless noted, calls come from the whole dose curve; as a rule, active = well fitted curve in the direction sought with a large enough effect in the repeat runs; inconclusive = weak or mixed curves; inactive = no such curve, though single readings can be large; an effect the other way counts as inactive or inconclusive.
Legend:
[1] = Human pregnane X receptor (PXR) small molecule agonists, qHTS cell viability counter screen (AID 1346977); note: nearly all actives have a fitted effect of over 50% in size
Outline: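 Viability counter screen: CellTiter-Fluor signal in PXR-Luc HepG2 cells, 24hr compound exposure, 37C, 5% CO2.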

[2] = Caspase-3/7 induction in HepG2 cells by small molecules, qHTS assay (AID 1346978); note: nearly all actives have a fitted effect of over 15% in size; note: potency is the fitted concentration of half-maximal effect
Outline: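 Wild-type HepG2 cells, 2,000/well, settled 5 hr at 37 C and 5% CO2, then compound-treated for 17 hr; caspase-3/7 activity read by luminescent Caspase-Glo 3/7 after 30 min at room temperature.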

[3] = Caspase-3/7 induction in CHO-K1 cells by small molecules, qHTS cell viability counter screen (AID 1346979); note: nearly all actives have a fitted effect of over 35% in size; note: potency is the fitted concentration of half-maximal effect
Outline: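 Viability readout by fluorescence (CellTiter-Fluor) on wild-type CHO-K1 cells exposed for 16hr at 37C and 5% CO2 to compounds delivered in DMSO; reagent incubated 1hr before reading.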

[4] = Caspase-3/7 induction in CHO-K1 cells by small molecules, qHTS assay (AID 1346980); note: nearly all actives have a fitted effect of over 15% in size
Outline: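 Wild-type CHO-K1 cells exposed to compounds for 17hr at 37 C, 5% CO2. Caspase-3/7 activity then measured by Caspase-Glo 3/7 luminescence after 30min at room temperature.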

[5] = Caspase-3/7 induction in HepG2 cells by small molecules, qHTS cell viability counter screen (AID 1346981); note: nearly all actives have a fitted effect of over 30% in size; note: potency is the fitted concentration of half-maximal effect
Outline: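 After a 5-hr attachment period at 37 C and 5% CO2, wild-type HepG2 cells received compounds in DMSO. Sixteen hours later CellTiter-Fluor was dispensed and the fluorescent signal quantified after a further hour.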

[6] = molecular target: Nuclear receptor subfamily 1 group I member 2 (Rattus norvegicus) (UniProt Q9R1A7); test: Rat pregnane X receptor (rPXR) activation by small molecules, qHTS assay (AID 1346983); details: rPXR luciferase reporter cells, One-Glo luminescence, 24 h; stronger effect = higher value; note: nearly all actives have a fitted effect of over 20% in size
Outline: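 Cell-based rPXR activation assay: rPXR cells, 2,000 per well, rested 5hr at 37 C, then exposed to compounds in DMSO for 24 hr at 37 C. Luciferase activity read by One-Glo luminescence after 30 min at room temperature.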

[7] = molecular target: Nuclear receptor subfamily 1 group I member 2 (Homo sapiens) (UniProt O75469); test: CYP3A4 induction through human pregnane X receptor (PXR) by small molecules, qHTS assay (AID 1346984); note: nearly all actives have a fitted effect of over 40% in size
Nuclear receptor subfamily 1 group I member 2 (Homo sapiens), sequence (O75469 whole entry, looked up): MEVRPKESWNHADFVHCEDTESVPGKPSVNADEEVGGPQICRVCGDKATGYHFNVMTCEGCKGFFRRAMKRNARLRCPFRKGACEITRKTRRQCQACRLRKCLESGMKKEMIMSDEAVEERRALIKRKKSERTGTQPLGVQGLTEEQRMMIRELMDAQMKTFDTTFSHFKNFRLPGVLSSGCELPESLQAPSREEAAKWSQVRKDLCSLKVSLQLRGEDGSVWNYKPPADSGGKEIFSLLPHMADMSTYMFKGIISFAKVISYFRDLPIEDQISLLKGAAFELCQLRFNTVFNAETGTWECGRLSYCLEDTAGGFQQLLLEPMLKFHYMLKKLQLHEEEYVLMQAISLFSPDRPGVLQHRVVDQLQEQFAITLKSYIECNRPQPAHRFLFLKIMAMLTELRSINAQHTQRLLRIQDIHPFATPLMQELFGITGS
Outline: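 Cells (DPX-2; HepG2 with PXR element plus CYP3A4-promoter luciferase) settled 5hr, then were treated 24hr at 37C. A 3hr, 3uM-final Luciferin-IPA step preceded luminescence measurement with One-Glo.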

[8] = molecular target: Nuclear receptor subfamily 1 group I member 2 (Homo sapiens) (UniProt O75469); test: Human pregnane X receptor (PXR) activation by small molecules, qHTS assay (AID 1346985); note: nearly all actives have a fitted effect of over 40% in size
Outline: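 DPX-2 cells (HepG2 co-transfected with a PXR response element and a CYP3A4-promoter luciferase construct) were seeded at 2,000 per well, rested 5 hr at 37C, then exposed to DMSO-dissolved compounds for 24 hr. Activation was read as luciferase luminescence.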

[9] = molecular target: Acetylcholinesterase (Homo sapiens) (UniProt P22303); test: Acetylcholinesterase (AChE) small molecule antagonists: colormetric cell-based qHTS assay (AID 1347395; calls by dose curve; note: nearly all actives have a fitted effect of over 30% in size)
Acetylcholinesterase (Homo sapiens), sequence (P22303 whole entry, looked up): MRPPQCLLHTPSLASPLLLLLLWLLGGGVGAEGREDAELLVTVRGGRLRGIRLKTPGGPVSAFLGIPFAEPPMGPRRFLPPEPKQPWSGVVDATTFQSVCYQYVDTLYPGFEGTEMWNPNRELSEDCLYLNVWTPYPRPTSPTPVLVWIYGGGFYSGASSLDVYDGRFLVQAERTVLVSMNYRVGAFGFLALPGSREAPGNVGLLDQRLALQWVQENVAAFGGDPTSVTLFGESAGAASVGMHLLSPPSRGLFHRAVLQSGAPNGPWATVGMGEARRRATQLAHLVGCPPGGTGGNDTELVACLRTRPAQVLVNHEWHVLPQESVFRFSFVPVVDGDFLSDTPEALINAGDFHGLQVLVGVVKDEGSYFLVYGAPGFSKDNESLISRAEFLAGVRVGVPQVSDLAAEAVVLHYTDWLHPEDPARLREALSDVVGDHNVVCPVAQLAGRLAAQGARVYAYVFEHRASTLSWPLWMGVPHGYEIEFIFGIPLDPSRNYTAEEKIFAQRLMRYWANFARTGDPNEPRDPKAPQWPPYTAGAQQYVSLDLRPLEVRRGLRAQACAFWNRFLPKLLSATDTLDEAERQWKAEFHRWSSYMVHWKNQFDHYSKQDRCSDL
Outline: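 Homogeneous whole-cell format. SH-SY5Y cells seeded overnight, dosed with compound (30 min, 37 C, 5% CO2), then given DTNB/acetylthiocholine cocktail for 90 min at 37 C; colorimetric signal.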

[10] = molecular target: Acetylcholinesterase (Homo sapiens) (UniProt P22303); test: Acetylcholinesterase (AChE) small molecule antagonists: enzyme-based qHTS assay (AID 1347397; calls by dose curve; note: nearly all actives have a fitted effect of over 55% in size; note: potency is the fitted concentration of half-maximal effect); details: Potency: AChE enzyme activity inhibition
Outline: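 In this quantitative HTS, compounds from the Tox21 10K collection were preincubated 30 min at ambient temperature with recombinant human AChE dispensed at 50 mU/mL. Hydrolysis of acetylthiocholine was then followed for 10 min by DTNB colour development.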

[11] = molecular target: Acetylcholinesterase (Homo sapiens) (UniProt P22303); test: Acetylcholinesterase (AChE) small molecule antagonists: fluorescence cell-based qHTS assay (AID 1347398; calls by dose curve; note: nearly all actives have a fitted effect of over 50% in size); details: Potency: AChE activity
Outline: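 Cells (SH-SY5Y) attached overnight, were dosed with compound or DMSO vehicle for 30 min at 37 C, and then incubated 40 min at room temperature with acetylthiocholine and Thiolite Green; green fluorescence indexed AChE activity.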

[12] = molecular target: Acetylcholinesterase (Homo sapiens) (UniProt P22303); test: Acetylcholinesterase (AChE) small molecule antagonists: enzyme-based qHTS assay with human liver microsomes (AID 1347399; calls by dose curve; note: nearly all actives have a fitted effect of over 60% in size; note: potency is the fitted concentration of half-maximal effect); details: Potency: qHTS inhibition
Outline: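 Recombinant human AChE (50 mU/mL in the enzyme mix) and human liver microsomes (0.25 mg/mL final) were preincubated with compound and NADPH (0.25 mg/mL final) for 30 min at 37 C. Acetylthiocholine/DTNB was then added; thiocholine was read colorimetrically after 10 min at room temperature.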

[13] = molecular target: Cytochrome P450 2D6 (Homo sapiens) (UniProt P10635); test: Cytochrome P450 Family 2 Subfamily D Member 6 (CYP2D6) small molecule antagonists: luciferase reporter qHTS assay (AID 1671196); note: nearly all actives have a fitted effect of over 50% in size; note: potency is the fitted concentration of half-maximal effect
Cytochrome P450 2D6 (Homo sapiens), sequence (P10635 whole entry, looked up): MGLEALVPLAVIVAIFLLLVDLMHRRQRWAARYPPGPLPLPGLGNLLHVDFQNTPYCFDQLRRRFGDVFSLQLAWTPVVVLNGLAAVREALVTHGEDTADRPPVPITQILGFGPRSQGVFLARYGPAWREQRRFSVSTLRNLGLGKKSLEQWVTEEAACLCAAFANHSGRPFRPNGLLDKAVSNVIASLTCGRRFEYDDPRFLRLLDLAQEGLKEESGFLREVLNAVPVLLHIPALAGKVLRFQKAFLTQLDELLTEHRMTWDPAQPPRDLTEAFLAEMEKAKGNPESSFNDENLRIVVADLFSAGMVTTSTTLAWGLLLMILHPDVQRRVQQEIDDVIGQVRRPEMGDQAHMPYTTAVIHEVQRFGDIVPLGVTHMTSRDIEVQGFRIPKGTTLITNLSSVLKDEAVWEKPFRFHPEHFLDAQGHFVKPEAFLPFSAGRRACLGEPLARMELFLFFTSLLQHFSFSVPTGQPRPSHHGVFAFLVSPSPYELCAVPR
Outline: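 Room-temperature luminescent CYP2D6 activity assay: compound preincubated 10 min with enzyme–substrate mix, NADPH-initiated reaction 1 h, detection reagent 20 min before reading.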

[14] = molecular target: Cytochrome P450 2C19 (Homo sapiens) (UniProt P33261); test: Cytochrome P450 Family 2 Subfamily C Member 19 (CYP2C19) small molecule antagonists: luciferase reporter qHTS assay (AID 1671197); note: nearly all actives have a fitted effect of over 65% in size; note: potency is the fitted concentration of half-maximal effect
Cytochrome P450 2C19 (Homo sapiens), sequence (P33261 whole entry, looked up): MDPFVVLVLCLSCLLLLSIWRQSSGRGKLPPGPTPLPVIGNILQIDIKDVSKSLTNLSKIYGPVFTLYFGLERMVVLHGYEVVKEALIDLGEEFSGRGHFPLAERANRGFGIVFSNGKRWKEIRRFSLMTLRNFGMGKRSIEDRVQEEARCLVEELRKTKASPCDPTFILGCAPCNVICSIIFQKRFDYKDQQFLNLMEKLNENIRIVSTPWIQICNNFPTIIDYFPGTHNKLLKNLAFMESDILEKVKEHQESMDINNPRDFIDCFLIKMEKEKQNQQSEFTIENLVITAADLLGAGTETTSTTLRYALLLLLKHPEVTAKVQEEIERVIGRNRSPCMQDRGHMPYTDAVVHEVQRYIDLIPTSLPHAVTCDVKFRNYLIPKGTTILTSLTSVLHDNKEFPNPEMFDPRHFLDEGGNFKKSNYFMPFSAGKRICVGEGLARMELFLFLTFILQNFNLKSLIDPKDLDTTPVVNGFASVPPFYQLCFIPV
Outline: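 Inhibition of CYP2C19 was scored from loss of luminescence in a P450-Glo proluciferin substrate assay, NADPH-started and run 1 h at 37C, with ketoconazole as positive control.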

[15] = molecular target: Cytochrome P450 1A2 (Homo sapiens) (UniProt P05177); test: Cytochrome P450 Family 1 Subfamily A Member 2 (CYP1A2) small molecule antagonists: luciferase reporter qHTS assay (AID 1671199); note: nearly all actives have a fitted effect of over 50% in size; note: potency is the fitted concentration of half-maximal effect
Cytochrome P450 1A2 (Homo sapiens), sequence (P05177 whole entry, looked up): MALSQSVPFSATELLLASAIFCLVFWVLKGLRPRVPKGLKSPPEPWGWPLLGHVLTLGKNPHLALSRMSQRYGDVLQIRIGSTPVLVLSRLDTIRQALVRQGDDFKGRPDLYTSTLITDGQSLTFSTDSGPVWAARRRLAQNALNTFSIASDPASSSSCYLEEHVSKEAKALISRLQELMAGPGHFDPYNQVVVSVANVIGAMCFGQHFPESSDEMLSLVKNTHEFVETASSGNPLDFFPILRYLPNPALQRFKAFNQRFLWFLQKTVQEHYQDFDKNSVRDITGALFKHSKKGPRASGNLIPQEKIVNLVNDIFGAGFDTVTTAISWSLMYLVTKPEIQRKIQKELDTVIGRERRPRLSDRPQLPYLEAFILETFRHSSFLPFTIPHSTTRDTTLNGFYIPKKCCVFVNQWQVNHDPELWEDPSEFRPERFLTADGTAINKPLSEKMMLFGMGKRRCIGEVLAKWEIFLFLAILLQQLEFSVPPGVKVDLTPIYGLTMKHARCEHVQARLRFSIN
Outline: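 Room-temperature CYP1A2 reaction with proluciferin substrate: compounds added from DMSO, 10 min preincubation, NADPH regeneration for 1 h. Luciferin detection reagent then added; luminescence recorded as RLU.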

[16] = molecular target: Voltage-gated inwardly rectifying potassium channel KCNH2 (Homo sapiens) (UniProt Q12809); test: Human Ether-a-go-go-Related Gene (hERG) channel small molecule antagonists: fluorescence cell-based qHTS assay (AID 1671200)
Voltage-gated inwardly rectifying potassium channel KCNH2 (Homo sapiens), sequence (Q12809 whole entry, looked up): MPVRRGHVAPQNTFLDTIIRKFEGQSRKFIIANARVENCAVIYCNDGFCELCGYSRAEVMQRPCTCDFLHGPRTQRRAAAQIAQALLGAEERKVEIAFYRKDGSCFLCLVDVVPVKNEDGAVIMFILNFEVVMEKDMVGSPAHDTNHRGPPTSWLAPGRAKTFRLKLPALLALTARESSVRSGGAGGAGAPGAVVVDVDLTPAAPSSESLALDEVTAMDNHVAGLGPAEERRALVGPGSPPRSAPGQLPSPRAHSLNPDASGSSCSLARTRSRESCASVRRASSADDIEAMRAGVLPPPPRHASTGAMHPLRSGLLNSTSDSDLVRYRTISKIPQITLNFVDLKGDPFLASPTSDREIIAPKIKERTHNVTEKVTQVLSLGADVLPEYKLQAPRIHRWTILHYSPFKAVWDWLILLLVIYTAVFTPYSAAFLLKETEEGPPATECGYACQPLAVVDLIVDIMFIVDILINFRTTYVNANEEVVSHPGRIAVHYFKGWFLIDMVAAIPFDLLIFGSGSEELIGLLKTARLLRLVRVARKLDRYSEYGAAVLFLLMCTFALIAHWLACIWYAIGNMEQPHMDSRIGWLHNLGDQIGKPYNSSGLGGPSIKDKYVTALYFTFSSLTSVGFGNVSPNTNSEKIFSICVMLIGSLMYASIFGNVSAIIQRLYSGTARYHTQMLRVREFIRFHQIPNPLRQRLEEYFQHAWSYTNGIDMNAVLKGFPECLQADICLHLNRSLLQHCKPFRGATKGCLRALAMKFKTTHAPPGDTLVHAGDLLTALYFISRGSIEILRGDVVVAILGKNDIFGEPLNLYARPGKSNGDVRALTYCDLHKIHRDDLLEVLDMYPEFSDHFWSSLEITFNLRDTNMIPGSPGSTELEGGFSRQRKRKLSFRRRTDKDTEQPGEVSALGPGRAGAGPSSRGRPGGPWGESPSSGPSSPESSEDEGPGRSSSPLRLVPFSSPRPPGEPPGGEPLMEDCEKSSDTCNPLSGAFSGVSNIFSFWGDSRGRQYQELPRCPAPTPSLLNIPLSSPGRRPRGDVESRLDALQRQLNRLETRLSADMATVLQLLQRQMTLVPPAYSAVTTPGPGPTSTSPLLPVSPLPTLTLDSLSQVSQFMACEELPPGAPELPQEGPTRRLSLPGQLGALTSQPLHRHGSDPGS
Outline: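 Thallium served as the potassium surrogate; its influx into dye-loaded U2OS cells carrying the channel was measured by fluorescence over 2 min.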

[17] = molecular target: Cytochrome P450 3A4 (Homo sapiens) (UniProt P08684); test: Cytochrome P450 Family 3 Subfamily A Member 4 (CYP3A4) small molecule antagonists: luciferase reporter qHTS assay (AID 1671201); note: nearly all actives have a fitted effect of over 50% in size; note: potency is the fitted concentration of half-maximal effect
Cytochrome P450 3A4 (Homo sapiens), sequence (P08684 whole entry, looked up): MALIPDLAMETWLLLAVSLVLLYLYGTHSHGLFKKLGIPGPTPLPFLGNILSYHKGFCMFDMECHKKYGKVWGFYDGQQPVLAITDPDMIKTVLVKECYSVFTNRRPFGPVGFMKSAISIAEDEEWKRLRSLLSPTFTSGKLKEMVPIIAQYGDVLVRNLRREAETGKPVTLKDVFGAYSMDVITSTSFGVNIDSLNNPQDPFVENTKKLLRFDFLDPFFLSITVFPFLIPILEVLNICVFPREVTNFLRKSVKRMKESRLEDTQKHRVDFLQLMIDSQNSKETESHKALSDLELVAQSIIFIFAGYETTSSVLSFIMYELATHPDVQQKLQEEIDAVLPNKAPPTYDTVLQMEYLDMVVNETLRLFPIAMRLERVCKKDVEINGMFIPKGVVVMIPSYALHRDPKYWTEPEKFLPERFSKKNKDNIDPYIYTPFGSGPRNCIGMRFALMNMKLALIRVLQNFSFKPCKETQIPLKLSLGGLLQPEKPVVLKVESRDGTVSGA
Outline: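 Relative luminescence units after 20 min with luciferin detection reagent served as read-out. Beforehand, CYP3A4 turned over a proluciferin substrate for 1 h at room temperature with NADPH regeneration, following 10 min compound preincubation.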

[18] = molecular target: Nuclear receptor subfamily 1 group I member 2 (Homo sapiens) (UniProt O75469); test: Human pregnane X receptor (PXR) small molecule agonists, qHTS assay (AID 1346982); note: nearly all actives have a fitted effect of over 35% in size; note: potency is the fitted concentration of half-maximal effect
Outline: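 Tox21 qHTS; PXR-Luc HepG2; compounds pinned from DMSO; 24 hr, 37 C; ONE-Glo luciferase detection, 30 min room temperature.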

[19] = molecular target: Cytochrome P450 2C9 (Homo sapiens) (UniProt P11712); test: Cytochrome P450 Family 2 Subfamily C Member 9 (CYP2C9) small molecule antagonists: luciferase reporter qHTS assay (AID 1671198); note: nearly all actives have a fitted effect of over 50% in size; note: potency is the fitted concentration of half-maximal effect
Cytochrome P450 2C9 (Homo sapiens), sequence (P11712 whole entry, looked up): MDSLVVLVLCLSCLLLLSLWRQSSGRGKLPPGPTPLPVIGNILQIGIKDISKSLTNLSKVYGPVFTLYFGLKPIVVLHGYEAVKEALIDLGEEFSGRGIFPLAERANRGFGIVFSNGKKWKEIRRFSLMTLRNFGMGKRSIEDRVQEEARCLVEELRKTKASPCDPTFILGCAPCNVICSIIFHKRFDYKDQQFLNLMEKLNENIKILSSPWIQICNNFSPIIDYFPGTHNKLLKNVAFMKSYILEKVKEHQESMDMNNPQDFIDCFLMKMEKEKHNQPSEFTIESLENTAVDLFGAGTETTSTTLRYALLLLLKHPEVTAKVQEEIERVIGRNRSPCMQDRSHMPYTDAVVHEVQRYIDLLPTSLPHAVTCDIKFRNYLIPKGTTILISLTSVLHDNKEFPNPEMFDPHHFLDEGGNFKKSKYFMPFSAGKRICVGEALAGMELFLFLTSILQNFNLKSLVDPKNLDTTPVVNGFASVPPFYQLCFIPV
Outline: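 P450-Glo proluciferin substrate with CYP2C9 enzyme; 10 min RT preincubation, then NADPH regeneration 1 h at 37C; luciferin detection reagent 20 min RT, luminescence in relative luminescence units.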

Row | Compound | Potency [1] | Potency [2] | Potency [3] | Potency [4] | Potency [5] | max activation [6] | Potency [7] | outcome [8] | Potency [9] | Potency [10] | Potency [11] | Potency [12] | Potency [13] | Potency [14] | Potency [15] | Potency [16] | Potency [17] | Potency [18] | Potency [19]
1 | CCCCCCCCCC(CC)c1ccc(S(=O)(=O)O)cc1 (stereo not drawn) | inactive | inactive | 61.8 µM (active) and inactive and 52.9 µM (active) | inactive | inactive | -0.486% (inactive) | inactive | inactive | inactive | 57 µM (active) and 79.6 µM (active) and 47.4 µM (active) | inactive | inactive | inactive and 50.2 µM (active) | 40.1 µM (active) and inactive and 35.6 µM (active) | 63.2 µM (active) and inactive and 63.3 µM (active) | inactive | inactive | – | –
2 | Clc1cccc(Cl)c1 | inactive | inactive | inactive | inactive | inactive | – | – | – | inactive | inactive | – | inactive | inactive | 62.8 µM (active) and inactive | – | inactive | inactive | inactive | inactive
3 | COP(=S)(OC)SCn1nnc2ccccc2c1=O | inactive | inactive | – | inactive | inactive | – | – | – | – | – | – | inactive | 55.3 µM (active) and 39.9 µM (active) | 1.1 µM (active) and 894 nM (active) | 27.7 µM (active) and 28.3 µM (active) | inactive | 7.81 µM (active) and 11.2 µM (active) | 53.4 µM (active) | 5.53 µM (active) and 3.99 µM (active)
4 | CCCCSP(=O)(SCCCC)SCCCC | inactive | inactive | inactive | inactive | inactive | – | – | – | – | inactive | – | 5.51 µM (active) and 5.03 µM (active) | – | 7.78 µM (active) and 2.52 µM (active) | 21.9 µM (active) and 12.6 µM (active) | inactive | – | 23.8 µM (active) | 8.73 µM (active) and 3.17 µM (active)
5 | O=C(O)CF | inactive | inactive | inactive | inactive | inactive | – | – | – | inactive | inactive | – | inactive | inactive | inactive | inactive | inactive | inactive | inactive | inactive
6 | CC1=C(C(=O)Nc2ccccc2)SCCO1 | inactive | inactive | – | inactive | inactive | – | – | – | inactive | inactive | inactive | inactive | – | 36.2 µM (active) and 22.4 µM (active) | 12.8 µM (active) and 12.6 µM (active) | inactive | inactive | 34.9 µM (active) and 30.6 µM (active) | 11.2 µM (active)
7 | Cc1cccc(N=Nc2ccc(N(C)C)cc2)c1 | inactive | 7.83 µM (active) and 2.43 µM (active) | 62.2 µM (active) and 43.3 µM (active) | inactive | 27.8 µM (active) and 8.63 µM (active) | – | – | – | inactive | inactive | – | inactive | inactive | 10.2 µM (active) and 17.8 µM (active) | 2.28 µM (active) and 3.56 µM (active) | inactive | inactive | 221 nM (active) and 3.06 µM (active) | –

Source: PubChem BioAssay (Tox21)
